Experiment in all cases: NCI-60 one-dose screen, 48 h (100 = growth as untreated, 0 = no growth, -100 = all killed)
Settings in all cases: 10 µM unless noted

The test system of test [1] is DU-145 prostate.
The test system of test [2] is K-562 leukemia.
The subject of test [3] is MALME-3M melanoma.
Test [4] deals with MDA-MB-231 breast.
Test [5] concerns RXF 393 renal.
Test [6] relates to SF-268 CNS.
The subject of test [7] is SF-295 CNS.
For test [8], the system named is SF-539 CNS.
Test [9] concerns UACC-257 melanoma.
Test [10] concerns M14 melanoma.
For test [11], the system named is HCT-15 colon.
Test [12] relates to HT29 colon.
Test [13] has as its system SNB-75 CNS.
Test [14] relates to SNB-19 CNS.
Test [15] concerns U251 CNS.
In test [16] the test system is PC-3 prostate.
Test [17] concerns SK-MEL-5 melanoma.
The subject of test [18] is UACC-62 melanoma.
The subject of test [19] is LOX IMVI melanoma.
Test [20] relates to SK-MEL-28 melanoma.

About 83,000 compounds went through this panel and 20% of them were active in at least one assay; those are over-represented in the sample as a whole.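 Testing used 96-well plates and a 48-hour single-concentration exposure. Example: -40 means 40% of the starting cells died.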 A number with no mark means an inactive call. Active and inactive are the calls of the source. Rule for the calls: active = growth percent below 10; inactive = the rest.

In the case of `CC/C(Cc1ccccc1)=C(\c1ccc(OCCCN(C)C)cc1)c1ccc(OC(=O)NCc2ccccc2)cc1`, the growth in test [1] is 73.9%; in test [2] it was -31.7% (active); in [3] it was 41.8%; in test [4], 65.2%; in test [5] it was 80%; in test [6], 72.4%. The growth in test [7] was 110%; in test [8] it was 93%; in [9], 83.4%; in test [10], 18.8%; in [11], 4.38% (active); in [12], 7.12% (active). The growth in test [13] is 69.4%; in test [14], 76.3%; in test [15], 35.7%; in [16], 64.5%; in [17], 74.4%; in test [18], 85%. The growth was 15.5% in [19] and 90% in test [20].

`CCN(CC)CCN1C(=O)c2cccc3c(/C=C/CN4C(=O)c5cccc6cccc(c56)C4=O)ccc(c23)C1=O`: the growth in test [1] was 106%; in test [2], 19.7%; in [3], 91.9%; in [4], 95.5%; in test [5] it was 74.2%; in test [6], 93.5%. Moreover, the growth in test [7] was 108%; in test [8], 92.5%; in test [9] it was 109%; in [10] it was 105%; in test [11], 95.8%; in [12], 103%. Also, the growth in [13] is 91.2%; in test [14], 96%; in test [15], 105%; in test [16] it was 86.6%; in [17], 94.3%; in test [18], 99.8%. The figures for the growth in test [19] and in test [20] were 96.6% and 109%, respectively.

In the case of `CCN1CCN(C(=O)[C@]23CC[C@@H](C)[C@H](C)[C@@H]2C2=CC[C@@H]4[C@@]5(C)C/C(=C/c6cccnc6)C(=O)C(C)(C)[C@@H]5CC[C@@]4(C)[C@]2(C)CC3)CC1`, the growth in test [1] was 48%; in test [2] it was 6.46% (active); in test [3], 12%; in [4], 34.7%; in [5] it was 3.08% (active); in test [6], 51%. Further, the growth in [7] is 37.3%; in test [8], 8.77% (active); in test [9] it was 26%; in test [10] it was 40.9%; in test [11], 15.2%; in [12] it was 12.1%. In addition, the growth in test [13] was 27.6%; in test [14], 45.9%; in test [15] it was 27.9%; in test [16], 16.7%; in [17], -23.4% (active); in test [18], 33.8%. Moreover, the values for the growth in test [19] and in test [20] were 14.9% and 37.4%, respectively.

For `C/C(Cc1ccc(Cl)cc1)=C(\c1ccc(OCCCN(C)C)cc1)c1ccc(OC(=O)Cc2ccccc2)cc1`, the growth in test [1] was 106%; in test [2], 91.8%; in test [3] it was 111%; in test [4], 108%; in test [5], 109%; in test [6], 97.6%. The growth in test [7] was 100%; in [8] it was 105%; in test [9], 103%; in test [10], 109%; in test [11], 103%; in [12], 78.8%. In addition, the growth in test [13] was 92.8%; in [14], 105%; in test [15], 112%; in test [16], 96.5%; in test [17], 102%; in [18], 105%. The growth was 99.2% in test [19] and 103% in test [20].

On to `CC(=O)O[C@H]1C[C@@H]2C(C)(C)C(=O)CC[C@@]2(C)c2ccc(C(C)C)cc21`, for which the growth in [1] was 102%; in test [2], 104%; in test [3], 109%; in test [4] it was 104%; in test [5], 121%; in test [6], 95.8%. For the same compound, the growth in test [7] is 100%; in [8], 110%; in test [9] it was 107%; in test [10], 104%; in test [11] it was 105%; in test [12], 111%. Further, the growth in test [13] was 100%; in test [14], 102%; in test [15] it was 97.7%; in test [16], 100%; in [17], 103%; in test [18], 101%. Besides, the growth in test [19] was 105%; in test [20] it was 121%.

On to `COc1ccc(CNc2c3ccccc3nc3ccccc23)c(OC)c1`, for which the growth in test [1] was 49.4%; in test [2], 13.2%; in test [3] it was 67%; in test [4], 43.6%; in test [5] it was 33.4%; in [6], 65.7%. Also, the growth is 36.3% in test [7]; 14.6% in test [8]; 74.6% in test [9]; 43.8% in [10]; 26% in test [11]; 13.8% in test [12]. The growth in test [13] is 64.5%; in test [14], 33.5%; in test [15], 41.8%; in test [16], 47.1%; in test [17], 70.3%; in [18], 54.5%. For the same compound, the growth in test [19] is 17.7%; in test [20], 69.3%.

Turning to `COc1ccc2c(c1)c(-c1nc(-c3c[nH]c4ncccc34)cs1)cn2CCO`, the growth was 56.5% in test [1]; 43.5% in [2]; 75.9% in [3]; 51.5% in test [4]; 30.1% in test [5]; 66.6% in [6]. The growth is 57.9% in test [7]; 50% in test [8]; 91% in [9]; 59.3% in test [10]; 32% in test [11]; 54.5% in test [12]. Also, the growth is 31.7% in [13]; 82.4% in [14]; 53.2% in [15]; 49% in test [16]; 58.4% in test [17]; 58.4% in [18]. Besides, the growth was 42.8% in [19] and 78.5% in test [20].

On to `O=C(Oc1ccc(CCl)cc1)c1ccccc1`, for which the growth is -92.9% (active) in test [1]; -37.5% (active) in [2]; -69.3% (active) in [3]; -82% (active) in test [4]; -90.5% (active) in [5]; -79.3% (active) in test [6]. The growth in [7] is -92.5% (active); in test [8], -87.6% (active); in test [9], -67.4% (active); in test [10], -82.7% (active); in [11], -87.4% (active); in test [12], -58.4% (active). Moreover, the growth in test [13] was -98.6% (active); in test [14], -86.4% (active); in [15], -86.3% (active); in test [16], -91.3% (active); in [17] it was -99% (active); in test [18], -76.9% (active). In addition, the results for the growth in test [19] and in test [20] were -85.1% (active) and -75.6% (active), respectively.
